Hit rate of the full screen: of about 16,000 compounds, about 5,100 (32%) were called active. Not shown: some 25% with an inconclusive outcome. Some of the results follow. Values without a mark were called inactive. Calls follow the shape of the dose curve; as a rule, active = well fitted curve in the direction sought with a large enough effect; inconclusive = small, poorly fitted or top-dose-only effect, or effect the other way; inactive = no such curve, though single readings can be large or run the other way.
Biological target: Cytochrome P450 3A4 (Homo sapiens) (UniProt P08684)
Test: Cytochrome panel assay with activity outcomes
Conditions: recombinant CYP, pro-luciferin dealkylation, luminescence, p450-cyp3a4; series mostly up to 57.1 µM
% is scaled to controls: 0 for no effect and ±100 for the full control effect.

Chain of Cytochrome P450 3A4 (Homo sapiens) (P08684 whole entry, looked up): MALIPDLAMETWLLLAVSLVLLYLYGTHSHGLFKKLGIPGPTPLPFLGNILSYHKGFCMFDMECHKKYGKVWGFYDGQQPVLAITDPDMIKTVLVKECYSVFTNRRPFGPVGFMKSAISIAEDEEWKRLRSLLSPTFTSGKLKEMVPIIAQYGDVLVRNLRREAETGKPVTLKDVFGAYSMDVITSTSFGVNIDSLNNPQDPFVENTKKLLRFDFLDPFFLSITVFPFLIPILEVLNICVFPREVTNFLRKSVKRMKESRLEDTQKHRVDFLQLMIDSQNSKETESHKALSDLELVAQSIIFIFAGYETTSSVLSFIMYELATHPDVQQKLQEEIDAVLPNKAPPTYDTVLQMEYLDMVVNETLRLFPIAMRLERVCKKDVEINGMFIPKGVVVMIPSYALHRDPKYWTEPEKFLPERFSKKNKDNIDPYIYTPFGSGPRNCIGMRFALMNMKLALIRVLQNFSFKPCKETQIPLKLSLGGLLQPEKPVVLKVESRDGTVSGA

| SMILES | activity, negative = inhibition | AC50 |
| --- | --- | --- |
| CC(=O)N1CCC2(CCN(Cc3ccccc3)CC2)CC1 | – | inactive |
| CC1(C)OC(C(N)=O)C(C(N)=O)O1 (centres undefined) | – | inactive |
| CN1Cc2c(C(=O)OC(C)(C)C)ncn2-c2ccsc2C1=O | – | inactive |
| CCCc1nnc(SCC(=O)N2CCCCC2C)n1CC1CCCO1 (centres undefined) | – | 12.6 µM (active) |
| Cc1ccc(C(=O)NCC2CCCO2)cc1N1CCCC1=O (centres undefined) | – | inactive |
| COc1ccc(OC)c(C(=O)CN2C(=O)NC(C)(c3ccccc3)C2=O)c1 (centres undefined) | – | 10 µM (active) |
| COCCNC(=O)[C@H](C)[C@@H]1C[C@@]1(C)[C@@H](NC(=O)OCc1ccccc1)c1ccccc1 | – | 7.94 µM (active) |
| Cc1nc2ccccc2nc1SCC(=O)N1CCC(C)CC1 | 3.87% [at 2.29 µM] | – |
| Cc1cccc(Cn2ncc(Cl)c(Cl)c2=O)c1 | – | 14.1 µM (active) |
| O=c1c(-c2ccc(F)cc2)nc2cnc(Nc3ccccc3)nc2n1Cc1cccs1 | – | inactive |
| Cc1cc(=O)oc(C)c1C(=O)N1CCCCC1 | – | inactive |
| CCOC(=O)c1c(NC(=S)NC(=O)c2cnn(CC)c2)sc2c1CCC(C)C2 (centres undefined) | – | inactive |
| CCNC(=O)NC(=O)CSc1nc2ccccc2n1CC(C)C | – | 12.6 µM (active) |
| O=CN1CCN(C[C@H](O)CN2CCCCC2)CC1 | -4.95% [at 11.4 µM] | – |
| COc1cccc(/C=c2/s/c(=C(\C#N)C(=O)N3CCOCC3)n(-c3ccccc3)c2=O)c1 | – | inactive |
| CCCCCc1nnc(NC(=O)C(=O)OCC)s1 | 1.6% [at 2.29 µM] | – |
| COC(=O)[C@@]1(Cc2ccc(OC)cc2)[C@H]2c3cc(C(=O)N4CCCC4)n(CCc4c[nH]c5ccc(O)cc45)c3C[C@H]2CN1C(=O)c1ccccc1 | – | 1.58 µM (active) |
| CCCC[C@H]1C[C@@H]1[C@@H]1N(P(=O)(c2ccccc2)c2ccccc2)C[C@@](O)(c2ccccc2)CC12CC2 | – | 2 µM (active) |
| CCOc1cc2[nH]c(=O)n(CCCC(=O)NCc3ccc(OC)cc3)c(=O)c2cc1OCC | – | 2.51 µM (active) |
| COc1cc2nc(SCc3ccc(Cl)cc3Cl)n(Cc3cccs3)c(=N)c2cc1OC | – | 2 µM (active) |
| Cc1noc(C)c1C(=O)N1CCC2(CCCN(C(c3ccccc3)c3ccccc3)C2)CC1 | – | inactive |
| CC(=O)Nc1ccc2nc(C3CCCCC3)[nH]c2c1 | – | inactive |
| Nc1cc(S(=O)(=O)O)cc2ccc(S(=O)(=O)O)cc12 | -1.64% [at 11.4 µM] | – |
| CC(SCc1cn2cc(Cl)ccc2n1)C(=O)O (centres undefined) | – | inactive |
| CCNc1ncc2nc(C)c(=O)n(Cc3cccc(OC)c3)c2n1 | – | 7.94 µM (active) |

| SMILES | activity, negative = inhibition | AC50 |
| --- | --- | --- |
| O=C(O)CCC(=O)Nc1ccc2ccccc2c1 | -3.97% [at 11.4 µM] | – |
| O=C(CSc1nnc(Cn2nnc3ccccc32)o1)Nc1cccc(Cl)c1 | – | 8.91 µM (active) |
| CCn1c(SCC(=O)OC)nc2sc3c(c2c1=O)CCC3 | – | inactive |
| N[C@H](C(=O)O)[C@@H]1C[C@@H]1C(=O)O | – | inactive |
| COc1ccc(/C=N/NC(=O)c2cc(-c3ccc(C)cc3C)nc3ccccc23)cc1COC(C)=O | 14.1% [at 0.457 µM] | – |
| O=C(N/C(=C/c1ccc(Br)cc1)c1nc2ccccc2[nH]1)c1ccco1 | – | 1.58 µM (active) |
| O=C(c1ccccc1)c1c[nH]c(C(=O)NCc2cccnc2)c1 | – | 4.47 µM (active) |
| CC(C)(C)c1ccc(O)c(CN(Cc2cc(C(C)(C)C)ccc2O)C2CCCCC2)c1 | -3.22% [at 11.4 µM] | – |
| CN1CCN(C(=O)c2ccc3c(=O)n4c(nc3c2)CCCCC4)CC1 | – | inactive |
| COC(=O)CCC(=O)NNC(=O)c1ccc(Br)cc1 | – | inactive |
| CCCCOc1ccc(CC(=O)NO)cc1 | -17.9% [at 25.6 µM] | – |
| O=C1CC(SC(=Nc2ccccc2)Nc2ccccc2)C(=O)N1c1cccc(Cl)c1 (centres undefined) | – | 11.2 µM (active) |
| Cc1ccc(-c2ccc(/C=N/N3C(=O)C4C5C=CC(C6CC56)C4C3=O)o2)c([N+](=O)[O-])c1 (centres undefined) | – | 2.24 µM (active) |
| COc1ccc(/C=C2\SC(=O)N(CCNC(=O)C3CC(=O)N(c4ccccc4)C3)C2=O)cc1 (centres undefined) | – | 2.82 µM (active) |
| Cc1nc2sccn2c(=O)c1Cl | – | inactive |
| CS(=O)(=O)Nc1cccc(-c2cc(NCc3cccs3)ncn2)c1 | – | 15.8 µM (active) |
| COc1ccc(NC(=O)c2ccc(C(=O)c3cc(OC)ccc3OC)cc2)cc1 | – | inactive |
| Cc1cc(C)n2c(SCC(=O)N(C)C3CCS(=O)(=O)C3)nnc2n1 (centres undefined) | – | inactive |
| CSc1nc(Oc2ccc(=O)[nH]n2)nc(N(C)C)n1 | – | inactive |
| O=C(CCl)Nc1ccc(Oc2cnc3ccccc3n2)cc1 | – | 14.1 µM (active) |
| FC(F)(F)c1ccccc1-c1ccc2ncnc(NC3CC3)c2c1 | – | 1.58 µM (active) |
| COc1cccc(-c2ccc3ncnc(N4CCOCC4)c3c2)c1 | – | 10 µM (active) |
| CSc1nnc(-c2ccc(Cl)cc2Cl)o1 | – | inactive |
| CC(=O)N1CCC2(CC1)CN(c1ccccc1)C2 | – | inactive |
| COC(=O)C/C=C\[C@@H](C)[C@@H](/C=N\OC[C@@H](O)[C@H]1O[C@H]2OC(C)(C)O[C@H]2[C@@H]1O)NS(=O)(=O)c1ccc(C)cc1 | – | 3.98 µM (active) |

| SMILES | activity, negative = inhibition | AC50 |
| --- | --- | --- |
| COc1cccc(-c2nccc(NCc3ccccc3OC)n2)c1 | – | 2.51 µM (active) |
| O=c1c2ccccc2nc2n1C(CSCc1cccc(C(F)(F)F)c1)CS2 (centres undefined) | – | 4.47 µM (active) |
| Cc1ccccc1NC(=S)NN1CCN(C)CC1 | – | inactive |
| COc1nccc(-c2c(-c3ccc(F)cc3)ncn2C2CCC(O)CC2)n1 (centres undefined) | – | inactive |
| Cc1cccc(C(=O)N/N=C/c2ccc(OCC(=O)N3CCCCC3)cc2)c1 | – | 20 µM (active) |
| Cc1[nH]n2c(=O)c(C#N)c(-c3ccccc3)nc2c1-c1ccccc1 | – | inactive |
| COc1ccc(S(=O)(=O)N(CCc2ccccc2)CC(=O)N2CCOCC2)cc1 | – | 7.08 µM (active) |
| COc1cc(-n2ccnc2SC)c(Cl)cc1Cl | – | 14.1 µM (active) |
| c1ccc(Nc2ncnc3ccc(-c4ccoc4)cc23)cc1 | – | 15.8 µM (active) |
| COc1ccc(-n2c(=O)[nH]cc(C(=O)Nc3ccc4c(c3)OCCO4)c2=O)cc1 | – | 14.1 µM (active) |
| COc1ccc(OC)c(-c2cc(C(=O)O)c3cc4ccccc4cc3n2)c1 | 6% [at 11.4 µM] | – |
| CC(C)(C)OC(=O)COc1cc(OCC(=O)OC(C)(C)C)c2c(=O)cc(-c3ccccc3)oc2c1 | – | inactive |
| CC1CSc2nc3sc4c(c3c(=O)n21)CCCC4 (centres undefined) | – | 12.6 µM (active) |
| Cc1[nH]c2ccccc2c1C(c1ccccn1)N1CCC(C)CC1 (centres undefined) | – | 2.24 µM (active) |
| Cc1cc(C)n2nc(SCc3cc(=O)oc4ccc5ccccc5c34)nc2n1 | – | 2.24 µM (active) |
| COc1ccccc1-c1nc(NCc2ccccc2)c2ccccc2n1 | – | 3.98 µM (active) |
| COc1ccc(NC(=O)N2CCCC3(CCN(C(=O)c4cccn4C)CC3)C2)cc1 | – | 25.1 µM (active) |
| O=C(CSCc1c(F)cccc1Cl)NCC1CCCO1 (centres undefined) | – | inactive |
| CNC(=O)Oc1ccc2c(c1)[C@@]1(C)CCN(C)[C@@H]1N2C | – | inactive |
| CC(C)(C)C(=O)OCc1cn(-c2ccc(Cl)cc2)nn1 | – | inactive |
| COc1ccccc1CN1CC[C@@]2(CCCN(C(C)=O)C2)C1 | – | inactive |
| Nc1nc(NCc2ccccc2)nc(Nc2cccc(F)c2)c1[N+](=O)[O-] | – | inactive |
| CCOc1cc(C#N)c(NC(=O)c2cccnc2)cc1OCC | – | 12.6 µM (active) |
| Cc1nc2cnc(Oc3cccc(Cl)c3)nc2n(C2CC2)c1=O | – | inactive |
| Cc1ccc2nc(NC(=O)COC(=O)CSc3nc(C)cc(C)n3)sc2c1 | – | inactive |

| SMILES | activity, negative = inhibition | AC50 |
| --- | --- | --- |
| COc1ccc(OC)c(CNC(=O)CCNC(=O)Cn2ccc3ccccc3c2=O)c1 | 5.01% [at 2.29 µM] | – |
| CCOC(=O)c1cnn(-c2nc(-c3cccc(F)c3)cs2)c1C(F)(F)F | – | inactive |
| CN1CCN(S(=O)(=O)c2cc([N+](=O)[O-])ccc2N2CCCCCC2)CC1 | – | 0.794 µM (active) |
| O=C1c2cccc3c(Cl)ccc(c23)C(=O)N1O | -15% [at 11.4 µM] | – |
| O=c1c(-c2ccccc2)nc2cnc(N3CCNCC3)nc2n1C1CC1 | – | 12.6 µM (active) |
| O=C(NCCc1ccccn1)c1cc(C(=O)C2CCCCC2)c[nH]1 | – | 10 µM (active) |
| O=C(Nc1ccccc1C(=O)NCCc1ccccc1)c1ccco1 | – | 14.1 µM (active) |
| CC(C)NC(=O)c1ccc(-c2cccc(C(F)(F)F)c2)o1 | – | inactive |
| C[C@@H](CCc1ccccc1)NC[C@H](O)c1ccc(O)c(C(N)=O)c1 | – | inactive |
| O=C(O)Cc1c[nH]c2ccc(O)cc12 | – | inactive |
| COC(=O)c1cc2n(n1)CCN(Cc1ccccc1F)C2=O | 17.9% [at 2.29 µM] | – |
| Cn1cc([N+](=O)[O-])c(C(=O)Nc2cc(Oc3cccnc3)cc([N+](=O)[O-])c2)n1 | – | 0.501 µM (active) |
| C[C@H](CO)NC(=O)[C@H](C)[C@@H]1C[C@@]1(C)[C@@H](NC(=O)OCc1ccccc1)c1ccccc1 | – | 5.01 µM (active) |
| O=C(c1cnccn1)N1CCC2(CC1)CN(c1ccccc1)C2 | – | inactive |
| O=C(Nc1cccc(-c2nc3ncccc3o2)c1)c1sc2cc(Cl)ccc2c1Cl | – | inactive |
| O=C(O)COc1c(Cl)cc(Cl)c2cccnc12 | -9.36% [at 11.4 µM] | – |
| CN(Cc1ccco1)c1ncnc2ccc(-c3ccccc3C(F)(F)F)cc12 | – | 15.8 µM (active) |
| CN1CCN(CCCBr)CC1 | 9.1% [at 11.4 µM] | – |
| COc1ccccc1NC(=S)NC(=O)c1ccc(-c2ccc(Cl)cc2)o1 | -7.71% [at 2.29 µM] | – |
| O=C(CSc1ccccc1C(=O)O)NCc1ccco1 | – | inactive |
| O=C(NCC1COc2ccccc2O1)C1CCN(S(=O)(=O)c2cccc3nsnc23)CC1 (centres undefined) | – | 20 µM (active) |
| CCOC(=O)c1cc2c(ccn2C)n1CC(=O)N1CCCC(C)C1 (centres undefined) | – | 14.1 µM (active) |
| N#Cc1cccc(-c2nccc(NCc3cccs3)n2)c1 | – | 10 µM (active) |
| O=C(O)Cc1ccc(O)c(O)c1 | – | inactive |

— PubChem BioAssay AID1851 (National Center for Advancing Translational Sciences (NCATS), 2009)
